# Assay results reported in the supplement of paper PMC11732987, “Enantioselective OTUD7B fragment discovery through chemoproteomics screening and high-throughput optimisation” (Communications Chemistry, 2025).
# Unmarked numbers belong to inactive results.
# Legend:
# Test in all cases: log2 ratio of Biotin-Ahx-Ub-VS probe labelling (fragment/DMSO); higher = less target engagement (more negative = stronger competition), active = hit call of the paper (q ≤ 0.05, log2 ratio ≤ -1)
# Conditions in all cases: compound concentration: 200 uM; treatment time: 3 h
# USP19 = biological target: T1, USP19 (UniProt O94966)
# T1 sequence (whole entry): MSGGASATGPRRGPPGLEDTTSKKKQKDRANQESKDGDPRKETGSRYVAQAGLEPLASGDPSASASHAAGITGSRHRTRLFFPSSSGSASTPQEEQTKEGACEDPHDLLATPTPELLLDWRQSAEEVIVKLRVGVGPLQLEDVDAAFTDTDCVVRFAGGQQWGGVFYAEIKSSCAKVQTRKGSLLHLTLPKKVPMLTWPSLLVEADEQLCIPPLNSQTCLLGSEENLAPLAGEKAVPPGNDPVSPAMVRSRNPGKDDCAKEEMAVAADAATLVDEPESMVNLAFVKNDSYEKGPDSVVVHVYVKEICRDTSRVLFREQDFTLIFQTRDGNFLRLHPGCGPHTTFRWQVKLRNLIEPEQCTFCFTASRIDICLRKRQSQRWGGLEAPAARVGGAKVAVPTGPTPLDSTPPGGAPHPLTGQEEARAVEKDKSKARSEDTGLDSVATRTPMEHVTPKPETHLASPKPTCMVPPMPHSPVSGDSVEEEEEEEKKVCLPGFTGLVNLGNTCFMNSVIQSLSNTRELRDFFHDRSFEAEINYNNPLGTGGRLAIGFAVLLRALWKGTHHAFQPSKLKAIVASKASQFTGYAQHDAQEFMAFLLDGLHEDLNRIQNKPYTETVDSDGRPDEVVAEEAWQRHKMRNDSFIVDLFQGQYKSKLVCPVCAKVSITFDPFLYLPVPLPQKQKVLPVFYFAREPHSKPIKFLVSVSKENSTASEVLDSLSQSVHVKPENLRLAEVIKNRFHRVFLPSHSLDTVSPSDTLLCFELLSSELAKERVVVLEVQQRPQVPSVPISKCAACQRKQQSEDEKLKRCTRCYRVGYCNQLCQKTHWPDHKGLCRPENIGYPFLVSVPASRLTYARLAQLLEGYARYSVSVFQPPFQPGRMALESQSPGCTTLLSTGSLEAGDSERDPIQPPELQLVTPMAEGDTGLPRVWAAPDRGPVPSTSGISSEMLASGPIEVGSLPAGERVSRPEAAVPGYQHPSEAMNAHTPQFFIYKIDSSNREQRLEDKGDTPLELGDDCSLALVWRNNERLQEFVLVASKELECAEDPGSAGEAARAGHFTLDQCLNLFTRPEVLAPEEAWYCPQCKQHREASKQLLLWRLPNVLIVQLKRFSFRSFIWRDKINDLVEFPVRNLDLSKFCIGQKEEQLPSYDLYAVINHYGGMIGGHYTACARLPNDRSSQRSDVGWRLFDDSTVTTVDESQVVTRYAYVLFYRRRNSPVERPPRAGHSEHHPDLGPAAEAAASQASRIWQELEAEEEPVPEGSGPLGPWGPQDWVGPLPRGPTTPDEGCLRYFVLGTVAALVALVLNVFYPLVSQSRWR
# Procedure, shortened: (§1)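 HEK293T lysate (495 µg per sample, in Tris/CHAPS/IGEPAL buffer with protease inhibitors) was exposed in triplicate for 3 h to fragment at 200 µM or to vehicle, then to Biotin-Ahx-Ub-VS at 0.5 µM final for 1 h. Labelled DUBs were enriched on NeutrAvidin, digested with LysC and trypsin, and analysed by diaPASEF LC-MS/MS. Spectronaut label-free quantities were normalised to the global median, and values are average log2 ratios of fragment over vehicle from an unpaired t-test. Only proteins with ≥2 unique peptides were used.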
# USP22 = biological target: T2, USP22 (UniProt Q9UPT9)
# T2 sequence (whole entry): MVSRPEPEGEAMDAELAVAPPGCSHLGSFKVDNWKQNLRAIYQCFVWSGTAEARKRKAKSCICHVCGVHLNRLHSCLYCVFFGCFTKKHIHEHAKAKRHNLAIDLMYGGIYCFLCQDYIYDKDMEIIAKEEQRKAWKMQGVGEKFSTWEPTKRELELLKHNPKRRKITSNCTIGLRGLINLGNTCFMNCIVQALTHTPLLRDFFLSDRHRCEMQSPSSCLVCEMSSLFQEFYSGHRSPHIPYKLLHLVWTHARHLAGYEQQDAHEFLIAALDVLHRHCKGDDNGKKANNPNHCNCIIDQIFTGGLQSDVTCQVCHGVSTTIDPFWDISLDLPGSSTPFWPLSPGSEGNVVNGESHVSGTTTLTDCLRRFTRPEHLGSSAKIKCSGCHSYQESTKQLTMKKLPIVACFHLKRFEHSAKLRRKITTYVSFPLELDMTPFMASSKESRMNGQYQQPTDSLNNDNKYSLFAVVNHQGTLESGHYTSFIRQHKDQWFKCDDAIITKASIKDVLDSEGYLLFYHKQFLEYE
# Procedure, shortened: as §1
# USP24 = USP24 (UniProt Q9UPU5)
# Chain of USP24 (Q9UPU5 whole entry): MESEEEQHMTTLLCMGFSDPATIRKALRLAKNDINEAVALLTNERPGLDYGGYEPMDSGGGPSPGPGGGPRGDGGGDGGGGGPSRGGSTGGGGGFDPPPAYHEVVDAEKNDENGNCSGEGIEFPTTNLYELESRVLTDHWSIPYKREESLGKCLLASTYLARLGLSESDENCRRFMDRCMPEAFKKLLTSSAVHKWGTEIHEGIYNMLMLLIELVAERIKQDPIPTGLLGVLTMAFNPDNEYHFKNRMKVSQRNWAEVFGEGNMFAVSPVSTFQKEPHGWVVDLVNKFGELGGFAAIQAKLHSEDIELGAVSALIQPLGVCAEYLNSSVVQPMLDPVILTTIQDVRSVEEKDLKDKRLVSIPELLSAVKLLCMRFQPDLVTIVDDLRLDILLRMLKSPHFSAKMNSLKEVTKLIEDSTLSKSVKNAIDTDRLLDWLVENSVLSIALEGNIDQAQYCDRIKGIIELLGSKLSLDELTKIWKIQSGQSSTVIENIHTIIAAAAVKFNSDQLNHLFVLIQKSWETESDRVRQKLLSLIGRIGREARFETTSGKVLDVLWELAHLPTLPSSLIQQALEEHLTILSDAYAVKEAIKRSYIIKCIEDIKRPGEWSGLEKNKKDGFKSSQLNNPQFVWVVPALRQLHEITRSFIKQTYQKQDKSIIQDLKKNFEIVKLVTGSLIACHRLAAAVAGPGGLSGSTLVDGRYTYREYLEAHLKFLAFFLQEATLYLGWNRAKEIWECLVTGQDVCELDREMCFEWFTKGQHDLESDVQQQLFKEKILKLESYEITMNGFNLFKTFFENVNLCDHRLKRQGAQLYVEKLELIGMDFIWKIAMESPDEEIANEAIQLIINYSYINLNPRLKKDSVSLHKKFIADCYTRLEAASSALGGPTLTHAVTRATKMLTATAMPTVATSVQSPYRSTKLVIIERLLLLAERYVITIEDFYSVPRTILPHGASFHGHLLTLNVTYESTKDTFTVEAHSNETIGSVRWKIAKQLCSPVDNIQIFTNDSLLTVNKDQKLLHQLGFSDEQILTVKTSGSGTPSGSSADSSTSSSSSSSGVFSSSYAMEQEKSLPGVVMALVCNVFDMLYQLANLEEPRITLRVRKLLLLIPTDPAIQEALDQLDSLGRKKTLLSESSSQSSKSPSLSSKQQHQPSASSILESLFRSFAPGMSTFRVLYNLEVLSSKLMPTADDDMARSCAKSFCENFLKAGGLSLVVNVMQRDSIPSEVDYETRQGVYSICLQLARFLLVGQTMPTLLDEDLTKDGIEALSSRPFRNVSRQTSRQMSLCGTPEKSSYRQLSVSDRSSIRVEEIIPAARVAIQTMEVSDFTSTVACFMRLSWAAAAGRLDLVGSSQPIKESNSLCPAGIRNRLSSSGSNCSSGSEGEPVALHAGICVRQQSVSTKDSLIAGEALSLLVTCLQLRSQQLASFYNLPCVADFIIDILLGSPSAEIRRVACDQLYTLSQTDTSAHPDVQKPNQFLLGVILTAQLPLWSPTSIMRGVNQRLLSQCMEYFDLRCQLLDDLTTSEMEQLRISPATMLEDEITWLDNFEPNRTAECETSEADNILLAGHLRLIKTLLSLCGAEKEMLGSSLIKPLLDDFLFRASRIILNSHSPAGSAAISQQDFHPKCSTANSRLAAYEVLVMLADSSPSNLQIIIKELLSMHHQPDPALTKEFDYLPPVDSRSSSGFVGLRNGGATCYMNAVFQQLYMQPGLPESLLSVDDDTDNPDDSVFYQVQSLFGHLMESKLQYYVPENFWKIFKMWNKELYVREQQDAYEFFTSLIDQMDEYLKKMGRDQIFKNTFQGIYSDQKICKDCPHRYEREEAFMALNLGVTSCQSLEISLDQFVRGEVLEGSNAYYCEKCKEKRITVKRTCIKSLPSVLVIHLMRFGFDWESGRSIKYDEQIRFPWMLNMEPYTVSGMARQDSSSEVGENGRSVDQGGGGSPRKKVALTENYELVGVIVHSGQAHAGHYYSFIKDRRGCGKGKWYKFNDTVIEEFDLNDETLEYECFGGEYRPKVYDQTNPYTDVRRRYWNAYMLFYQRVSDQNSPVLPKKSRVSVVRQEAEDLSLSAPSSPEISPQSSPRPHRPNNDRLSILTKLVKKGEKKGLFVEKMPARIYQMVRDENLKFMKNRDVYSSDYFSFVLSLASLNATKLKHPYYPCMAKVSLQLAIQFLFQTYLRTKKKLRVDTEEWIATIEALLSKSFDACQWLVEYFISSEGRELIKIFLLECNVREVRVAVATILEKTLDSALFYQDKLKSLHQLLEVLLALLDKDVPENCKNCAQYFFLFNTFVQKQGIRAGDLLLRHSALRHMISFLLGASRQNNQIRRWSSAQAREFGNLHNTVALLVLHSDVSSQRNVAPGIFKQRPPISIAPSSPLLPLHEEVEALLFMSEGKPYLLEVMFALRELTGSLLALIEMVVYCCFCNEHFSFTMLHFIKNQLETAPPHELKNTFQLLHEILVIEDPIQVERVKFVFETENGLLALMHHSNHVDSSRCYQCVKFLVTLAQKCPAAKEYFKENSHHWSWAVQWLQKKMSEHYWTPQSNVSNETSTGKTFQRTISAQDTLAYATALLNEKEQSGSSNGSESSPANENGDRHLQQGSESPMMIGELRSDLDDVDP
# Procedure, shortened: as §1
# USP25 = biological target: T3, USP25 (UniProt Q9UHP3)
# T3 sequence (whole entry): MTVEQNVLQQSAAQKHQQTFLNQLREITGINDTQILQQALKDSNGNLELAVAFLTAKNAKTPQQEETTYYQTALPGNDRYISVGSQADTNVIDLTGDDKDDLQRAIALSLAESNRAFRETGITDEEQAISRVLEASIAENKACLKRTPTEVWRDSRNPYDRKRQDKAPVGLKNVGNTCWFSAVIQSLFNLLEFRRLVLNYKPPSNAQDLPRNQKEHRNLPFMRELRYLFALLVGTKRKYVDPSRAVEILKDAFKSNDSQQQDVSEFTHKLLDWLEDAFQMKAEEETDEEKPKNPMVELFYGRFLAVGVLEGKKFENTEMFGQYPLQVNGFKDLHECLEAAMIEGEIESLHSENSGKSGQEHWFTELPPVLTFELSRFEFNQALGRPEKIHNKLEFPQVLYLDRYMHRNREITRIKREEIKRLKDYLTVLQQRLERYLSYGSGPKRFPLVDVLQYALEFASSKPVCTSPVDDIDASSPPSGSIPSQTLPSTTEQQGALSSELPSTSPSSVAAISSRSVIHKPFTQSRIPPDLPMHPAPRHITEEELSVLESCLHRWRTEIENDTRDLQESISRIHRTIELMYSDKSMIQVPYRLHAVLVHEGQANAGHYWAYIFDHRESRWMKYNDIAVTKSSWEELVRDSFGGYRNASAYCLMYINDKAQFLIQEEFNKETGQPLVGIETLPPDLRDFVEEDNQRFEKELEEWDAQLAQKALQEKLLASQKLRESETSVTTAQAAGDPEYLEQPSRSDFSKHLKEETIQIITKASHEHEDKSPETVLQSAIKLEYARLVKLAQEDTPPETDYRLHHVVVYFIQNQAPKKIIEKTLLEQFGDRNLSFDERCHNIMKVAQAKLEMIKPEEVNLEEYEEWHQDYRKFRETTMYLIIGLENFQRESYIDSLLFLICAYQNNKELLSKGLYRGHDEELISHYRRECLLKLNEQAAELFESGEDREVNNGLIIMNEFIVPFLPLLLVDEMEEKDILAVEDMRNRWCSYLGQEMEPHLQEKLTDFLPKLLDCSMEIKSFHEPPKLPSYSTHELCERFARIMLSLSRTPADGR
# Procedure, shortened: as §1
# USP28 = biological target: T4, USP28 (UniProt Q96RU2)
# T4 sequence (whole entry): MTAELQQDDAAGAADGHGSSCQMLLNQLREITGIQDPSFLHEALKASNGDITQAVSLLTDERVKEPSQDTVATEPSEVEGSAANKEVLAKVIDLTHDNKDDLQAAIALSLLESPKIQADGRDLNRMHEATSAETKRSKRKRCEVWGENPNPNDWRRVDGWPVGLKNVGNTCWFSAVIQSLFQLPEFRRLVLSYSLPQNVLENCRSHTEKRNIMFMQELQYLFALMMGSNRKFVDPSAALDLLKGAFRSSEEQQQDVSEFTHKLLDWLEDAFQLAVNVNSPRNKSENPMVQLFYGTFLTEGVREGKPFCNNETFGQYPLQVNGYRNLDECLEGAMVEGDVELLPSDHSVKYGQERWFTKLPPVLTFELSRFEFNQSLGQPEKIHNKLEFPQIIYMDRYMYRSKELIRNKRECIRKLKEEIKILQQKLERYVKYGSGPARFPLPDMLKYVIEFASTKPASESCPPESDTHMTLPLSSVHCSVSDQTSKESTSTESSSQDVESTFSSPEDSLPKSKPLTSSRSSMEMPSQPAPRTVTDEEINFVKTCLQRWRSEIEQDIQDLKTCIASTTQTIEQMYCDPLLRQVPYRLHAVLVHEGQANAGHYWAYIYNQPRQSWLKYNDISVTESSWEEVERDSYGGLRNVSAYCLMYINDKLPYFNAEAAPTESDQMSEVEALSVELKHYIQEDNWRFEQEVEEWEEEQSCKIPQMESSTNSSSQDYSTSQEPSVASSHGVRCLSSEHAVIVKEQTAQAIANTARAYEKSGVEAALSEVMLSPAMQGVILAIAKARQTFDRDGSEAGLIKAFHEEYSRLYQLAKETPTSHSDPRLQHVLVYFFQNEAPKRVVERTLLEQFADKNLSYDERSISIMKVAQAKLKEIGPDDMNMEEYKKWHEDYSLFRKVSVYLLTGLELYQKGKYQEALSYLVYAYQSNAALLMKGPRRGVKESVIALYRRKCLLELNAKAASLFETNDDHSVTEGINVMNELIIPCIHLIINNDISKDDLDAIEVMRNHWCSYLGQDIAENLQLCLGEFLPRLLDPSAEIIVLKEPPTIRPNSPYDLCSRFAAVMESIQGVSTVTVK
# Procedure, shortened: as §1
smiles,measurement,setting,value
O=C(CCl)Nc1ccc(Cl)c(F)c1,log2 ratio of Biotin-Ahx-Ub-VS probe labelling,USP19,-0.486
same,log2 ratio of Biotin-Ahx-Ub-VS probe labelling,USP22,-0.253
same,log2 ratio of Biotin-Ahx-Ub-VS probe labelling,USP24,-1.66 (active)
same,log2 ratio of Biotin-Ahx-Ub-VS probe labelling,USP25,-1.62 (active)
same,log2 ratio of Biotin-Ahx-Ub-VS probe labelling,USP28,-1.53 (active)
